PubChem BioAssay (NCATS)
Records with an inconclusive call do not appear. The source made the active and inactive calls. Calls come from the whole dose curve; as a rule, active = well fitted curve in the direction sought with a large enough effect; inconclusive = small, poorly fitted or top-dose-only effect, or another doubt; inactive = no such curve, though single readings can be large; an effect the other way counts as inactive or inconclusive.

Key:
[1] = qHTS of pediatric cancer cell lines to identify multiple opportunities for drug repurposing: Primary screen for A673 cells (AID 1347092); note: % is set by controls: 0 for no effect and ±100 for the full control effect; nearly all actives have a fitted effect of over 45% in size
How it was run: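 Luminescence from CellTiter-Glo, taken after 15 min at room temperature, served as the proxy for metabolically active cells following 48 h treatment. Both potency and efficacy were taken from curves fitted to the titration data.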

[2] = qHTS of pediatric cancer cell lines to identify multiple opportunities for drug repurposing: Primary screen for SK-N-MC cells (AID 1347093);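 note: series mostly up to about 46 µM; plate controls were DMSO neutral control for no effect and bortezomib for full effect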
How it was run: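 Metabolically active cells were quantified by ATP-dependent luminescence (CellTiter-Glo, 15 min at room temperature) following 48 h treatment. Cells had been plated at 500-1,000 per well and settled for 5 h beforehand.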

[3] = qHTS of pediatric cancer cell lines to identify multiple opportunities for drug repurposing: Primary screen for BT-37 cells (AID 1347094);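 note: series mostly up to about 57 µM; plate controls were DMSO for no effect and bortezomib for full effect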
How it was run: (§1)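 Readout: CellTiter-Glo luminescence, 48 h treatment. Controls DMSO (neutral) and bortezomib 2.3 µM final (positive). Potency and efficacy taken from primary-screen concentration-response curves.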

[4] = qHTS of pediatric cancer cell lines to identify multiple opportunities for drug repurposing: Primary screen for NB-EBc1 cells (AID 1347095);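 note: plate controls were DMSO neutral control for no effect and bortezomib for full effect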
How it was run: as §1

[5] = qHTS of pediatric cancer cell lines to identify multiple opportunities for drug repurposing: Primary screen for U-2 OS cells (AID 1347096);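 note: plate controls were DMSO wells for no effect and bortezomib positive control wells for full effect; nearly all actives have a fitted effect of over 50% in size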
How it was run: (§2)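 Viability after 48 h compound treatment at 37C, 500-1,000 cells/well, read as ATP luminescence with CellTiter-Glo. Primary screens used 11-point (MIPE, 0.78 nM-46 µM) or 8-point (NPC, 0.59 nM-46 µM) final concentrations; follow-up screens used 11-point dilutions.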

[6] = qHTS of pediatric cancer cell lines to identify multiple opportunities for drug repurposing: Primary screen for Saos-2 cells (AID 1347097); note: % is set by controls: 0 for no effect and ±100 for the full control effect; nearly all actives have a fitted effect of over 40% in size
How it was run: as §1

[7] = qHTS of pediatric cancer cell lines to identify multiple opportunities for drug repurposing: Primary screen for SK-N-SH cells (AID 1347098); note: % is set by controls: 0 for no effect and ±100 for the full control effect; nearly all actives have a fitted effect of over 65% in size
How it was run: (§3)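 Cells (500-1,000/well) rested 5 h, then received compounds for 48 h; metabolically active cells were measured by CellTiter-Glo luminescence. Final concentrations spanned up to 46 µM (MIPE, 11-point) or 0.59 nM-46 µM (NPC, 8-point) in primary screens, 11-point in follow-ups.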

[8] = qHTS of pediatric cancer cell lines to identify multiple opportunities for drug repurposing: Primary screen for NB1643 cells (AID 1347099);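 note: plate controls were DMSO neutral control for no effect and bortezomib positive control for full effect; nearly all actives have a fitted effect of over 50% in size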
How it was run: as §1

[9] = qHTS of pediatric cancer cell lines to identify multiple opportunities for drug repurposing: Primary screen for LAN-5 cells (AID 1347100);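 note: plate controls were DMSO neutral control for no effect and bortezomib positive control for full effect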
How it was run: as §2

[10] = qHTS of pediatric cancer cell lines to identify multiple opportunities for drug repurposing: Primary screen for Rh18 cells (AID 1347102); note: % is set by controls: 0 for no effect and ±100 for the full control effect; nearly all actives have a fitted effect of over 65% in size
How it was run: as §2

[11] = qHTS of pediatric cancer cell lines to identify multiple opportunities for drug repurposing: Primary screen for OHS-50 cells (AID 1347103);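 note: plate controls were DMSO neutral control for no effect and bortezomib positive control for full effect; nearly all actives have a fitted effect of over 40% in size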
How it was run: as §3

[12] = qHTS of pediatric cancer cell lines to identify multiple opportunities for drug repurposing: Primary screen for RD cells (AID 1347104);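 note: plate controls were DMSO for no effect and bortezomib for full effect; nearly all actives have a fitted effect of over 55% in size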
How it was run: as §1

[13] = qHTS of pediatric cancer cell lines to identify multiple opportunities for drug repurposing: Primary screen for Rh30 cells (AID 1347107); note: series mostly up to about 46 µM; % is set by controls: 0 for no effect and ±100 for the full control effect; nearly all actives have a fitted effect of over 75% in size
How it was run: as §2

[14] = qHTS of pediatric cancer cell lines to identify multiple opportunities for drug repurposing: Primary screen for Rh41 cells (AID 1347108);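 note: series mostly up to about 46 µM; luminescence drop marks cytotoxic hits; nearly all actives have a fitted effect of over 70% in size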
How it was run: as §1

[15] = qHTS of pediatric cancer cell lines to identify multiple opportunities for drug repurposing: Primary screen for MG 63 (6-TG R) cells (AID 1347105); note: % is set by controls: 0 for no effect and ±100 for the full control effect; nearly all actives have a fitted effect of over 50% in size
How it was run: as §1

[16] = qHTS of pediatric cancer cell lines to identify multiple opportunities for drug repurposing: Primary screen for BT-12 cells (AID 1347101);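 note: plate controls were DMSO for no effect and bortezomib positive control for full effect; nearly all actives have a fitted effect of over 25% in size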
How it was run: as §3

[17] = qHTS of pediatric cancer cell lines to identify multiple opportunities for drug repurposing: Primary screen for control Hh wild type fibroblast cells (AID 1347106);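 note: series mostly up to about 46 µM; % is set by controls: 0 for no effect and ±100 for the full control effect; a drop in luminescence marks cytotoxicity and a rise apparent proliferation; nearly all actives have a fitted effect of over 55% in size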
How it was run: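 Cells (500-1,000/well) in growth media were settled 5 h at 37 degrees C, then given compounds for 48 h. Viability was read as CellTiter-Glo luminescence. Primary runs used MIPE at 11 points (0.78 nM-46 µM) and NPC at 8 points (0.59 nM-46 µM); follow-ups used 11 points.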

c1ccc2c(c1)CCCC2C1=NCCN1 (stereo not given)
inactive: Potency [1] | Potency [2] | Potency [3] | Potency [4] | Potency [5] | Potency [6] | Potency [7] | Potency [8] | Potency [9] | Potency [10] | Potency [11] | Potency [12] | Potency [13] | Potency [14]

CC(C)(C)NCC(O)c1cc(O)cc(O)c1 (stereo not given)
inactive: Potency [1] | Potency [2] | Potency [3] | Potency [4] | Potency [5] | Potency [6] | Potency [7] | Potency [8] | Potency [9] | Potency [10] | Potency [11] | Potency [12] | Potency [15] | Potency [13] | Potency [14]

CC[N+](C)(C)c1cccc(O)c1
inactive: Potency [1] | Potency [2] | Potency [3] | Potency [4] | Potency [5] | Potency [6] | Potency [7] | Potency [8] | Potency [9] | Potency [16] | Potency [10] | Potency [11] | Potency [12] | outcome [17] | Potency [13] | Potency [14]

CC(=O)OCC1=C(C(=O)O)N2C(=O)[C@@H](NC(=O)Cc3cccs3)[C@H]2SC1
inactive: Potency [1] | Potency [2] | Potency [3] | Potency [4] | Potency [5] | Potency [6] | Potency [7] | Potency [8] | Potency [9] | Potency [10] | Potency [11] | Potency [12] | Potency [15] | Potency [13] | Potency [14]

CCCOc1ccccc1-c1nc2n[nH]nc2c(=O)[nH]1
inactive: Potency [1] | Potency [2] | Potency [3] | Potency [4] | Potency [5] | Potency [6] | Potency [7] | Potency [8] | Potency [9] | Potency [16] | Potency [10] | Potency [11] | Potency [12] | Potency [15] | Potency [13] | Potency [14]

CC1=NS(=O)(=O)c2cc(Cl)ccc2N1
inactive: Potency [1] | Potency [2] | Potency [3] | Potency [4] | Potency [5] | Potency [6] | Potency [7] | Potency [8] | Potency [9] | Potency [16] | Potency [10] | Potency [11] | Potency [12] | outcome [17] | Potency [13] | Potency [14]

CN(C)C(=O)Oc1ccc[n+](C)c1
inactive: Potency [1] | Potency [2] | Potency [3] | Potency [4] | Potency [5] | Potency [6] | Potency [7] | Potency [8] | Potency [9] | Potency [16] | Potency [10] | Potency [11] | Potency [12] | Potency [15] | outcome [17] | Potency [13] | Potency [14]

CN1CCN(CC(=O)N2c3ccccc3C(=O)Nc3cccnc32)CC1
inactive: activity change, negative = cytotoxic [1] 5.45% [at 4.84 µM] | activity change, negative = cytotoxic [2] -2.23% [at 4.84 µM] | activity change, negative = cytotoxic [3] 11.8% [at 6.03 µM] | activity change, negative = cytotoxic [4] 16.9% [at 4.84 µM] | activity change, negative = cytotoxic [5] 4.1% [at 4.84 µM] | activity change, negative = cytotoxic [6] -2.29% [at 4.84 µM] | activity change, negative = cytotoxic [7] 4.46% [at 6 µM] | activity change, negative = cytotoxic [8] 9.59% [at 4.84 µM] | activity change, negative = cytotoxic [9] 10.3% [at 4.84 µM] | activity change, negative = cytotoxic [10] 9.39% [at 4.84 µM] | activity change, negative = cytotoxic [11] 7.59% [at 6.18 µM] | activity change, negative = cytotoxic [12] 6.71% [at 4.84 µM] | activity change, negative = cytotoxic [17] 2.83% [at 4.84 µM] | activity change, negative = cytotoxic [13] 18% [at 4.84 µM] | activity change, negative = cytotoxic [14] 19.3% [at 4.84 µM]

CCc1c(C)[nH]c2c1C(=O)C(CN1CCOCC1)CC2 (stereo not given)
inactive: Potency [1] | Potency [2] | Potency [3] | Potency [4] | Potency [5] | Potency [6] | Potency [7] | Potency [8] | Potency [9] | Potency [10] | Potency [11] | Potency [12] | Potency [15] | outcome [17] | Potency [13] | Potency [14]

Cc1nnc(SCC2=C(C(=O)O)N3C(=O)[C@@H](NC(=O)Cn4cnnn4)[C@H]3SC2)s1
inactive: Potency [1] | Potency [2] | Potency [3] | Potency [4] | Potency [5] | Potency [6] | Potency [7] | Potency [8] | Potency [9] | Potency [16] | Potency [10] | Potency [11] | Potency [12] | Potency [15] | Potency [13] | Potency [14]

CCn1ccnc1CC1COc2ccccc2O1 (stereo not given)
inactive: Potency [1] | Potency [2] | Potency [3] | Potency [4] | Potency [5] | Potency [6] | Potency [7] | Potency [8] | Potency [9] | Potency [10] | Potency [11] | Potency [12] | Potency [15] | outcome [17] | Potency [13] | Potency [14]

CN(C)[C@@H]1C(=O)C(C(N)=O)=C(O)[C@@]2(O)C(=O)C3=C(O)c4c(O)ccc(Cl)c4[C@@H](O)[C@H]3C[C@@H]12
inactive: Potency [1] | Potency [2] | Potency [3] | Potency [4] | Potency [5] | Potency [6] | Potency [7] | Potency [8] | Potency [9] | Potency [10] | Potency [11] | Potency [12] | Potency [15] | outcome [17] | Potency [13] | Potency [14]

CN(C)C/C=C(/c1ccc(Br)cc1)c1cccnc1
inactive: Potency [1] | Potency [2] | Potency [3] | Potency [4] | Potency [5] | Potency [6] | Potency [7] | Potency [8] | Potency [9] | Potency [16] | Potency [10] | Potency [12] | Potency [15] | outcome [17] | Potency [13] | Potency [14]

CN(C)CCOC(=O)COc1ccc(Cl)cc1
inactive: Potency [1] | Potency [2] | Potency [3] | Potency [4] | Potency [5] | Potency [6] | Potency [7] | Potency [8] | Potency [9] | Potency [10] | Potency [11] | Potency [12] | Potency [15] | Potency [13] | Potency [14]

CCN(CC)CCNC(=O)c1cc(S(C)(=O)=O)ccc1OC
inactive: Potency [1] | Potency [2] | Potency [3] | Potency [4] | Potency [5] | Potency [6] | Potency [7] | Potency [8] | Potency [9] | Potency [10] | Potency [11] | Potency [12] | Potency [15] | outcome [17] | Potency [13] | Potency [14]
